# Results as given in PubChem BioAssay (NCATS).
# Values joined by “and” are separate entries in the source; they are usually repeats but may differ in a detail not shown here. Equal entries are not always repeated. The source holds several records for some structures; these can differ, active in one and inactive in another. Active and inactive are the calls of the source. Where a call stands in place of a potency, no number is given. Unless noted, calls come from the whole dose curve; as a rule, active = well fitted curve in the direction sought with a large enough effect; inconclusive = small, poorly fitted or top-dose-only effect, or another doubt; inactive = no such curve, though single readings can be large; an effect the other way counts as inactive or inconclusive.
# Tests used:
# [1] = Cell Viability - LYMP2-015 (AID 971); note: nearly all actives have a fitted effect of over 55% in size
# Outline: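 qHTS cytotoxicity: 2500 cells/well, 5 hr 37 C, compound 24 hr 37 C, CellTiter-Glo 30 min RT, luminescence. Loss of ATP = toxicity; AC50 via standard Hill fit.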
# [2] = Cell Viability - LYMP2-023 (AID 975);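 note: cellular ATP measured by luciferase luminescence as viability proxy; series mostly up to about 92 µM; nearly all actives have a fitted effect of over 55% in size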
# Outline: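 CellTiter-Glo luminescence after 30 min at room temperature; decrease in intracellular ATP reflects toxicity. Cells: human lymphoblastoid line, 2500/well, 24 hr compound exposure at 37 C. AC50 fitted to standard Hill equation from concentration-response.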
# [3] = Cell Viability - LYMP2-002 (AID 977);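 note: series mostly up to about 92 µM; compound exposure lasted 24 h at 37 °C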
# Outline: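 In this qHTS viability screen, 2500 human lymphoblastoid cells per well receive compound for 24 hr at 37 C, and luciferase-based ATP luminescence gives the viability signal. Tetraoctylammonium bromide serves as positive control.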
# [4] = Cell Viability - LYMP2-006 (AID 978); note: series mostly up to about 92 µM; nearly all actives have a fitted effect of over 60% in size
# Outline: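 Cells are seeded at 2500 per well and rested 5 hr at 37 C. Compounds are added across a concentration series for 24 hr at 37 C, after which ATP is quantified by luciferase luminescence.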
# [5] = Cell Viability - LYMP2-008 (AID 980); note: nearly all actives have a fitted effect of over 60% in size
# Outline: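 Luminescent ATP read-out (CellTiter-Glo, 30 min RT) after 24 hr compound exposure at 37 C of human lymphoblastoid cells in complete medium. Decrease in ATP taken as cytotoxicity; AC50 derived by standard Hill fit of qHTS concentration-response data.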
# [6] = Cell Viability - LYMP2-010 (AID 981); note: nearly all actives have a fitted effect of over 55% in size
# Outline: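 qHTS cytotoxicity, 1536-well: 2500 cells/well, 5 hr settle, 24 hr compound at 37 C, CellTiter-Glo 30 min RT, luminescence read. Decrease in ATP = toxicity; AC50 via standard Hill equation. Positive control tetraoctylammonium bromide.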
# [7] = Cell Viability - LYMP2-012 (AID 982);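 note: cellular ATP by luciferase luminescence where a drop means cytotoxicity; cells exposed to compound for one day before reading; nearly all actives have a fitted effect of over 55% in size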
# [8] = Cell Viability - LYMP2-014 (AID 983); note: series mostly up to about 92 µM; nearly all actives have a fitted effect of over 50% in size
# Outline: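 2500 cells/well, 5 hr 37 C; cpd 24 hr 37 C, complete medium; CellTiter-Glo 30 min RT, luminescence; ATP loss = toxicity; AC50 via Hill eqn; tetraoctylammonium bromide positive control.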
# [9] = Cell Viability - LYMP2-016 (AID 984); note: nearly all actives have a fitted effect of over 55% in size
# Outline: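 Cells were seeded at 2500 per well and rested 5 hr before a 24 hr compound exposure at 37 C. Viability was then gauged as cellular ATP by luciferase luminescence, with AC50 values fitted to the Hill equation.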
# [10] = Cell Viability - LYMP2-018 (AID 985); note: nearly all actives have a fitted effect of over 50% in size
# Outline: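 2500 cells/well; 5 hr 37 C; cmpd 24 hr 37 C, complete medium; CellTiter-Glo 30 min RT; luminescence. Tetraoctylammonium bromide positive control. AC50 via Hill fit.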
# [11] = Cell Viability - LYMP2-026 (AID 989); note: nearly all actives have a fitted effect of over 50% in size
# Outline: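 qHTS cytotoxicity: 2500 cells/well, 5 hr 37 C, compound 24 hr 37 C, CellTiter-Glo 30 min RT, luminescence. Tetraoctylammonium bromide positive control. AC50 via standard Hill fit.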
# [12] = Cell Viability - LYMP1-002 - Assay at 40 hr (AID 994); note: nearly all actives have a fitted effect of over 60% in size
# Outline: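 qHTS cytotoxicity; 2500 cells/well, 5 hr 37 C settle, compound 40 hr 37 C. CellTiter-Glo, 30 min RT, luminescence (ATP). Concentration-response, Hill fit → AC50. Pos. ctrl tetraoctylammonium bromide.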
# [13] = target: Estrogen receptor (Homo sapiens) (UniProt P03372); experiment: qHTS assay for small molecule antagonists of estrogen receptor alpha signaling (AID 588513; active = well fitted curve in the direction sought with a large enough effect in the signal ratio, with a control signal flat, not every such curve was filed as active; inconclusive = small, poorly fitted or top-dose-only effect, or effect the other way, or a change in a side signal; inactive = no such curve, though single readings can be large or run the other way; the % refers to the signal ratio; note: potency is the fitted concentration of half-maximal effect)
# Outline: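 Fluorescence from CCF4 substrate after 2 h at room temperature gave reporter activity; cells had been exposed to compound and 0.5nM 17-beta-estradiol for 18 h at 37 C. Hill-equation fitting yielded IC50 and maximal response.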
# [14] = target: Estrogen receptor (Homo sapiens) (UniProt P03372); experiment: qHTS assay for small molecule agonists of estrogen receptor alpha signaling (AID 588514; calls by dose curve; note: nearly all actives have a fitted effect of over 70% in size)
# Outline: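 Read-out: CCF4 fluorescence from a beta-lactamase reporter in ER-alpha-UAS-bla HEK 293 cells after 18 hrs of compound exposure at 37 C. Normalized to 20 nM 17-beta-estradiol (100%) and DMSO (0%).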
# [15] = target: Androgen receptor (Homo sapiens) (UniProt P10275); experiment: qHTS assay for small molecule agonists of androgen receptor signaling (AID 588515; active = well fitted curve in the direction sought with a large enough effect in the signal ratio, with a control signal flat; inconclusive = small, poorly fitted or top-dose-only effect, or effect the other way, or a change in a side signal; inactive = no such curve, though single readings can be large or run the other way; the % refers to the signal ratio); conditions: AR-UAS-bla HEK293, beta-lactamase ratio, agonist 16 h; stronger effect = higher value
# Outline: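 Stimulation of an AR-responsive β-lactamase reporter in GripTite HEK293 cells was measured after 16 h compound exposure at 37 °C, via CCF4 fluorescence after 2 h RT. EC50 from Hill fits, normalized to R1881 at 30 nM.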
# [16] = target: Androgen receptor (Homo sapiens) (UniProt P10275); experiment: qHTS assay for small molecule antagonists of androgen receptor signaling (AID 588516; active = well fitted curve in the direction sought with a large enough effect in the signal ratio, with a control signal flat, not every such curve was filed as active; inconclusive = small, poorly fitted or top-dose-only effect, or effect the other way, or a change in a side signal; inactive = no such curve, though single readings can be large or run the other way; the % refers to the signal ratio)
# Outline: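 Cells were plated and incubated 5 h, compounds added in titration, then R1881 (10 nM final) as agonist. After 16 h at 37 C, CCF4 substrate was loaded for 2 h at room temperature and fluorescence measured.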
# [17] = target: Glucocorticoid receptor (Homo sapiens) (UniProt P04150); experiment: qHTS assay for small molecule agonists of glucocorticoid receptor signaling (AID 588532; active = well fitted curve in the direction sought with a large enough effect in the signal ratio, with a control signal flat; inconclusive = small, poorly fitted or top-dose-only effect, or a change in a side signal; inactive = no such curve, though single readings can be large or run the other way; the % refers to the signal ratio); conditions: HeLa MMTV-bla, beta-lactamase ratio, agonist, 18 h; stronger effect = higher value; percent of dexamethasone control, DMSO zero
# Outline: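 Stimulation of a glucocorticoid response element-driven beta-lactamase gene was measured in HeLa cells. Responses were scaled between DMSO basal and 0.1 uM dexamethasone, then fitted for half-maximal stimulation.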
# [18] = target: Peroxisome proliferator-activated receptor delta (Homo sapiens) (UniProt Q03181); experiment: qHTS assay for small molecule agonists of peroxisome proliferator-activated receptor delta signaling (AID 588534; calls by dose curve)
# Outline: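 Titration series tested in agonist mode on beta-lactamase reporter cells; 18 hrs at 37 C after a 5 hr pre-incubation. Readout: CCF4 fluorescence, 2 hrs RT. Hill equation gives EC50 and maximal response.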
# [19] = qHTS assay for small molecule antagonists of peroxisome proliferator-activated receptor delta signaling (AID 588535; active = well fitted inhibition curve with a large enough effect in the signal ratio, with a control signal flat, not every such curve was filed as active; inconclusive = small, poorly fitted or top-dose-only effect, or effect the other way, or a change in a side signal; inactive = no such curve, though single readings can be large or run the other way; the % refers to the signal ratio;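 for max response: cells co-treated with a PPAR-delta agonist as stimulator during compound exposure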); conditions: HEK293T PPARd-UAS-bla, beta-lactamase FRET ratio, 18 h; 460 nm channel
# Outline: (§1)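 Compounds tested in titration on PPAR-delta-UAS-bla HEK293T cells grown in charcoal/dextran-stripped serum (2%); beta-lactamase activity read via CCF4 emission at 460 and 530 nm.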
# [20] = target: Peroxisome proliferator-activated receptor delta (Homo sapiens) (UniProt Q03181); experiment: as above
# Outline: as §1
# [21] = target: Vitamin D3 receptor (Homo sapiens) (UniProt P11473); experiment: qHTS assay for small molecule antagonists of vitamin D receptor signaling (AID 588541; calls by dose curve;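 note: receptor activated by calcitriol during compound treatment; series mostly up to about 77 µM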)
# Outline: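 VDR-UAS-bla HEK293T cells (2000/well, 2% charcoal-stripped FBS) were treated with titrated compounds plus 1-alpha,25-dihydroxyvitamin D3 (50 nM or 3 nM final) for 16 h at 37 C. CCF4 beta-lactamase fluorescence was read; Hill fits gave IC50.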
# [22] = target: Thyroid hormone receptor beta (Homo sapiens) (UniProt P10828); experiment: qHTS assay for small molecule agonists of thyroid hormone receptor beta signaling (AID 588545; calls by dose curve)
# Outline: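 Beta-lactamase reporter activity under TR response element control is measured in HEK 293 cells after 18 hrs compound exposure. Signal is ratiometric CCF4 fluorescence, 460/530 nm.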
# [23] = target: Voltage-gated inwardly rectifying potassium channel KCNH2 (Homo sapiens) (UniProt Q12809); experiment: qHTS Assay for Small Molecule Inhibitors of the Human hERG Channel Activity (AID 588834);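 note: potency is the fitted concentration of half-maximal effect; lower thallium flux fluorescence means stronger hERG block; nearly all actives have a fitted effect of over 50% in size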
# Outline: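 Step 1: BacMam hERG transduction of U2OS, 4 hrs RT. Step 2: overnight 37 °C, plate 2000 cells/well, 4 hr. Step 3: FluxOR load, compound 10 min, stimulate, read fluorescence.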
# [24] = qHTS assay for small molecule activators of the p53 signaling pathway (AID 651743; active = well fitted activation curve with a large enough effect in the signal ratio, not every such curve was filed as active; inconclusive = small, poorly fitted or top-dose-only effect, or a change in a side signal; the % refers to the signal ratio; note: series mostly up to about 92 µM); conditions: HCT-116 p53RE-bla, beta-lactamase FRET ratio, 16 h; activation: stronger effect = higher value
# Outline: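 Here HCT-116 cells with an integrated p53-responsive beta-lactamase gene were incubated with compounds (16 hours, 37 C) after a 5-hour plating period; beta-lactamase activity was detected as fluorescence intensity via B/G FRET substrate.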
# [25] = qHTS assay for small molecule activators of the nuclear factor-kappa B (NF-kB) signaling pathway (AID 651749; active = well fitted activation curve with a large enough effect in the signal ratio; inconclusive = small, poorly fitted or top-dose-only effect, or a change in a side signal; the % refers to the signal ratio; note: series mostly up to about 77 µM); conditions: NF-kB-bla ME-180 cells, beta-lactamase FRET ratio, 16 h; activation: stronger effect = higher value
# Outline: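 Beta-lactamase reporter expression, controlled by NF-kB response elements in ME-180 cells, was quantified fluorometrically via FRET disruption; cells at 2,000/well had been incubated with 23 nL test compound for 16 hr.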
# [26] = target: Tumor necrosis factor (Homo sapiens) (UniProt P01375); experiment: qHTS assay to identify small molecules that stimulate Tumor Necrosis Factor-alpha (TNF-alpha) secretion (AID 651757; active = well fitted curve in the direction sought with a large enough effect in the signal ratio; inconclusive = small, poorly fitted or top-dose-only effect, or a change in a side signal; inactive = no such curve, though single readings can be large or run the other way; the % refers to the signal ratio)
# Outline: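 THP-1 cells, 3000/well; compound 17 hrs, 37 C; add cryptate/XL665 anti-TNF-alpha antibody pair; 3 hr RT; TR-FRET (HTRF) read of secreted TNF-alpha. Quantitative HTS format.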
# [27] = qHTS assay for environmental chemicals that activate the Aryl hydrocarbon Receptor (AhR) signaling pathway (AID 651777); conditions: 1A2-DRE human hepatoma cells, luciferase, 24 h; activation: stronger effect = higher value; note: nearly all actives have a fitted effect of over 15% in size
# Outline: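 Measured luciferase activity, read 30 min after One-Glo addition at room temperature, from human hepatoma cells bearing a dioxin response element–CYP1A2 promoter reporter and exposed to compound for 24 hr at 37 C.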
# [28] = target: Peroxisome proliferator-activated receptor alpha (Homo sapiens) (UniProt Q07869); experiment: qHTS assay for small molecule agonists of the peroxisome proliferator-activated receptor alpha (PPARalpha) signaling pathway (AID 651778); conditions: PathHunter PPARalpha complementation, chemiluminescence, 6 h; stronger effect = higher value
# Outline: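 Cells plated at 2,000/well and held overnight at 37 C, 5% CO2, then compound added by pin tool for 6 hr; after PathHunter detection reagent and 60 min at room temperature, chemiluminescence from enzyme complementation was read.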
# [29] = qHTS assay for small molecule agonists of the antioxidant response element (ARE) signaling pathway measured by Nrf2-dependant transcriptional activity (AID 720636; active = well fitted curve in the direction sought with a large enough effect in the repeat runs; inconclusive = weak or mixed curves; inactive = no such curve, though single readings can be large; an effect the other way counts as inactive or inconclusive; note: potency is the fitted concentration of half-maximal effect)
# Outline: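 In HepG2 cells engineered with an Nrf2-responsive luciferase gene, ARE induction was quantified as luminescence after 16 hr compound treatment at 37 C.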
# [30] = qHTS assay for small molecule antagonists of the retinoid-related orphan receptor gamma (ROR-gamma) signaling pathway - cell viability counter screen (AID 720652; active = well fitted curve in the direction sought with a large enough effect in the repeat runs; inconclusive = weak or mixed curves; inactive = no such curve, though single readings can be large; an effect the other way counts as inactive or inconclusive;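 note: CHO reporter cells with doxycycline-induced ROR-gamma expression; series mostly up to about 92 µM; compound exposure lasted 16 hr before ATP read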)
# Outline: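 CHO RORE-LUC/TET-ROR line, 1,000 cells/well, 37 C 5% CO2 5 hr; cpd or DMSO + doxycycline induction, 16 hr. CellTiter-Glo, 30 min RT, luminescence = ATP content.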
# [31] = qHTS assay for small molecule agonists of the antioxidant response element (ARE) signaling pathway measured by Nrf2-dependant transcriptional activity - cell viability counter screen (AID 720653; active = well fitted curve in the direction sought with a large enough effect in the repeat runs; inconclusive = weak or mixed curves; inactive = no such curve, though single readings can be large; an effect the other way counts as inactive or inconclusive); conditions: ARE-bla HepG2 viability, CellTiter-Glo ATP luminescence, 16 h; max response: stronger effect = lower value
# Outline: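 ARE-bla HepG2 cells (2,000/well) rested 5 hrs at 37C/5% CO2, then exposed to compounds in DMSO for 16 hrs. Viability was read in the same wells as intracellular ATP by luminescence, 30 min at room temperature after reagent addition.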
# [32] = qHTS assay for cell viability of HEK293 cells (AID 743288); conditions: ATP luminescence (CellTiter-Glo), 18 h; max response: stronger effect = lower value; note: nearly all actives have a fitted effect of over 50% in size; note: potency is the fitted concentration of half-maximal effect
# Outline: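 Viable-cell counts were inferred from luciferase-based ATP content in HEK293 cells seeded at 2,000/well, pre-incubated ≥5 h, then dosed with DMSO-solubilised compounds for 18 h at 37 C.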
# [33] = qHTS assay for cell viability of the p53RE-bla HCT-116 cell line (AID 743292); note: nearly all actives have a fitted effect of over 55% in size
# Outline: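 Intracellular ATP of p53RE-bla HCT-116 cells measured by luciferase luminescence following 16 h compound incubation at 37 C; DMSO-only wells served as vehicle controls.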
# [34] = Primary qHTS for small molecule stabilizers of the endoplasmic reticulum resident proteome: Secreted ER Calcium Modulated Protein (SERCaMP) assay (AID 1508630)
# Outline: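 The SH-SY5Y reporter protocol was run at 3 concentrations up to 38.3 uM (primary) or 11 concentrations (follow-up): 16 h compound, 100 nM thapsigargin for 4 h, then extracellular luciferase luminescence.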
# [35] = target: Nuclear receptor subfamily 1 group I member 2 (Rattus norvegicus) (UniProt Q9R1A7); experiment: qHTS assay for small molecule activators of the rat pregnane X receptor (rPXR) signaling pathway (AID 651751; call rule not given here); conditions: rPXR reporter cells, luciferase (One-Glo), 24 h
# [36] = qHTS assay for small molecule activators of the human pregnane X receptor (PXR) signaling pathway (AID 720659; call rule not given here)
# Androgen receptor (Homo sapiens), sequence (P10275 whole entry, looked up): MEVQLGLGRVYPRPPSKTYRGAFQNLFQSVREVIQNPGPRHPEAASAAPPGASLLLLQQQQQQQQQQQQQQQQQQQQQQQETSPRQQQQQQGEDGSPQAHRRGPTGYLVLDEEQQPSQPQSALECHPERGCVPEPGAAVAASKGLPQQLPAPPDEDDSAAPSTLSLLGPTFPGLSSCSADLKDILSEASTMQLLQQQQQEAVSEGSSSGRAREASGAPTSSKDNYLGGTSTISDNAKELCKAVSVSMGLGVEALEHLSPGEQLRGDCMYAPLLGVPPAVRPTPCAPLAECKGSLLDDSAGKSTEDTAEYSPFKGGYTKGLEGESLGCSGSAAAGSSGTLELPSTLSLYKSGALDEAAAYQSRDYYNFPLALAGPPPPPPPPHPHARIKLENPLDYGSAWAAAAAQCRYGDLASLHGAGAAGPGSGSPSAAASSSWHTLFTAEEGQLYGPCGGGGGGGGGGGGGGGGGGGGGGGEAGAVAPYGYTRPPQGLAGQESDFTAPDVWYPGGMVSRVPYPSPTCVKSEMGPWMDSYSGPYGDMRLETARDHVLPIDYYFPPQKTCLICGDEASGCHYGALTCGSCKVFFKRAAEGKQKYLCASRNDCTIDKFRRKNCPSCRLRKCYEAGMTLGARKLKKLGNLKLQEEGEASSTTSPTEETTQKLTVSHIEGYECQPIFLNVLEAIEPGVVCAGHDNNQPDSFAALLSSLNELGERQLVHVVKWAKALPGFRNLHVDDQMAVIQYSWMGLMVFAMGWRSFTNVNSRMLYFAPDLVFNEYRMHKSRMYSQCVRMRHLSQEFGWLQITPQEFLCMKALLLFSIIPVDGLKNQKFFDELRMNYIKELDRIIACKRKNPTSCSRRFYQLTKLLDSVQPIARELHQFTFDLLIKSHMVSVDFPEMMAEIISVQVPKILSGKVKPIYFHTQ
# Estrogen receptor (Homo sapiens), sequence (P03372 whole entry, looked up): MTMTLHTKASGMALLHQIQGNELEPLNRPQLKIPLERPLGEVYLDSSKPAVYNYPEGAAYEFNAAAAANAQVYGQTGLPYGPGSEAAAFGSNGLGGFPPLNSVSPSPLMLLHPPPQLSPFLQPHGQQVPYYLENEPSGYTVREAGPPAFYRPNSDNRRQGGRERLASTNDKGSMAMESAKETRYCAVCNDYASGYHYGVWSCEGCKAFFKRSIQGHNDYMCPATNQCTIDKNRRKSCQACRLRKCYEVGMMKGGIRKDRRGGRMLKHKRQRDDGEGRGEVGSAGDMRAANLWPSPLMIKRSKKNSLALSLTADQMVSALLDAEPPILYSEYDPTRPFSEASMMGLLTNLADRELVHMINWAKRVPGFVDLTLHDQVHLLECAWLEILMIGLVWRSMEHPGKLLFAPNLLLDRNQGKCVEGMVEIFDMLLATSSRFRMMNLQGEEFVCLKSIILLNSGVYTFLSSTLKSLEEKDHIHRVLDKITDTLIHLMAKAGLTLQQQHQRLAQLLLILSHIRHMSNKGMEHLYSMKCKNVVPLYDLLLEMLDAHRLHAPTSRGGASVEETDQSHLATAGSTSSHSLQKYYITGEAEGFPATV
# Peroxisome proliferator-activated receptor delta (Homo sapiens), sequence (Q03181 whole entry, looked up): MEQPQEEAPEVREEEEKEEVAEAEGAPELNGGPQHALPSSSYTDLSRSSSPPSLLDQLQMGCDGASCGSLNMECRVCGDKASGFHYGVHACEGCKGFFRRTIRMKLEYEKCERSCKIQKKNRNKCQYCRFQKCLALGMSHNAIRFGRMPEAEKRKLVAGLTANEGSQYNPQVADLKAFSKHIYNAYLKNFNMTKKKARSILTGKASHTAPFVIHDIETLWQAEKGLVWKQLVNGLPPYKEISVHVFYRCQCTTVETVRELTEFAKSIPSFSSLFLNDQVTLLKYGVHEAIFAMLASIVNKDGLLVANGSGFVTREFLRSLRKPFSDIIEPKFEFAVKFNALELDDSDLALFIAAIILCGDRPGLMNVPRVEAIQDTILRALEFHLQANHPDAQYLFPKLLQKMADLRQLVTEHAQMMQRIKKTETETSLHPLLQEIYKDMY
# Glucocorticoid receptor (Homo sapiens), sequence (P04150 whole entry, looked up): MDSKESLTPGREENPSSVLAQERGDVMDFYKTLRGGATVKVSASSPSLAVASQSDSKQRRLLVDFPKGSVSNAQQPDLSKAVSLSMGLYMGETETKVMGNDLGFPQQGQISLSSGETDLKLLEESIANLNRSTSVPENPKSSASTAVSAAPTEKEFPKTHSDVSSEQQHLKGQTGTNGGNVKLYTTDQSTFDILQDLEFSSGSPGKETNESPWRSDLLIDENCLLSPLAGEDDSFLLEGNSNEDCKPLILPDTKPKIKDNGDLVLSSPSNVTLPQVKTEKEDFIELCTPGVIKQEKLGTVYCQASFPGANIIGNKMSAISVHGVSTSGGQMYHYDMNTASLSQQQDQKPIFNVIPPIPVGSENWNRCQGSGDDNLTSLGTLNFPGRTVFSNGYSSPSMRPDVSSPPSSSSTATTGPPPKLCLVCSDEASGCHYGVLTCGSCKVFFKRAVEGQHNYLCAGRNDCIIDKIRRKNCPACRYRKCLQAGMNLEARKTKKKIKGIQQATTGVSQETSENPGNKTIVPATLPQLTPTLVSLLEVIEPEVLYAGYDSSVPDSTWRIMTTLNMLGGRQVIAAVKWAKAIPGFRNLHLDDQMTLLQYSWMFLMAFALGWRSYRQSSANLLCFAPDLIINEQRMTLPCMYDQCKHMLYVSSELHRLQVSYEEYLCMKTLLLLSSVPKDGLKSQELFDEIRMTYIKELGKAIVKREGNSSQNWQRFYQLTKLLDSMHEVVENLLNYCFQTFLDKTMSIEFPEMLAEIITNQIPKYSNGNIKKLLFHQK
# Peroxisome proliferator-activated receptor alpha (Homo sapiens), sequence (Q07869 whole entry, looked up): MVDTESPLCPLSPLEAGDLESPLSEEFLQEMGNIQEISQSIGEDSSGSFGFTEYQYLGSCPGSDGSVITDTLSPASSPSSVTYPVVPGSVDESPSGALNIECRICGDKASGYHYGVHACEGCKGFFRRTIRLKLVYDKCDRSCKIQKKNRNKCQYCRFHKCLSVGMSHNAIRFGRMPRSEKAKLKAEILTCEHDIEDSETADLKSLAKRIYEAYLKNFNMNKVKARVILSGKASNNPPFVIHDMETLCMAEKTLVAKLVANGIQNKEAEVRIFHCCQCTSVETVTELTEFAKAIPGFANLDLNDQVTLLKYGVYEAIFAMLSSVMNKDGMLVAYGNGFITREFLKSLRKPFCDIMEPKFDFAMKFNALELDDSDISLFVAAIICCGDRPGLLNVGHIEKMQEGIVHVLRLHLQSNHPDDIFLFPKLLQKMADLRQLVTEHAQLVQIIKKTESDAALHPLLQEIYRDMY
# Thyroid hormone receptor beta (Homo sapiens), sequence (P10828 whole entry, looked up): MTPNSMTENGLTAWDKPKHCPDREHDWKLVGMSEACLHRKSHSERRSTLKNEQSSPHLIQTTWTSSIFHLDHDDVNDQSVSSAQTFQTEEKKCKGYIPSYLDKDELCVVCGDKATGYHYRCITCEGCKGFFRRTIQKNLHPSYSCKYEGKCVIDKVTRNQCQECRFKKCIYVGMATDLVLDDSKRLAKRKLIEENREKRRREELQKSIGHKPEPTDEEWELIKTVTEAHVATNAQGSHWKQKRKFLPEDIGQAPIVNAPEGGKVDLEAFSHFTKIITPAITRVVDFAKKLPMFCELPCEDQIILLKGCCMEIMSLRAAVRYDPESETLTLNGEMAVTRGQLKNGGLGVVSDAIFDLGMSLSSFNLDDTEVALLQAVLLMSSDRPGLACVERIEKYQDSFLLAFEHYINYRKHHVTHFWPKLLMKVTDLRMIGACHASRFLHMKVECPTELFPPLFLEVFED
# Nuclear receptor subfamily 1 group I member 2 (Rattus norvegicus), sequence (Q9R1A7 whole entry, looked up): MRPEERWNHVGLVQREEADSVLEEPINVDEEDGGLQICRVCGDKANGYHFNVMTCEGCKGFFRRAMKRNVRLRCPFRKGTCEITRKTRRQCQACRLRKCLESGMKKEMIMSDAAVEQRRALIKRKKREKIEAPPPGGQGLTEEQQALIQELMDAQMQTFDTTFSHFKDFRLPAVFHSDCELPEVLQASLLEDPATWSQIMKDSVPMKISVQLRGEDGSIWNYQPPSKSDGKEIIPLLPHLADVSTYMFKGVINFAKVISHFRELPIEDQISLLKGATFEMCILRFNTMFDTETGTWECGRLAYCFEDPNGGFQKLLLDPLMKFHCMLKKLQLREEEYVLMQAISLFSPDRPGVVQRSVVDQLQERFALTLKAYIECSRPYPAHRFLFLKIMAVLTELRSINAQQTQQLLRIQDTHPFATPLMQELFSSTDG
# Vitamin D3 receptor (Homo sapiens), sequence (P11473 whole entry, looked up): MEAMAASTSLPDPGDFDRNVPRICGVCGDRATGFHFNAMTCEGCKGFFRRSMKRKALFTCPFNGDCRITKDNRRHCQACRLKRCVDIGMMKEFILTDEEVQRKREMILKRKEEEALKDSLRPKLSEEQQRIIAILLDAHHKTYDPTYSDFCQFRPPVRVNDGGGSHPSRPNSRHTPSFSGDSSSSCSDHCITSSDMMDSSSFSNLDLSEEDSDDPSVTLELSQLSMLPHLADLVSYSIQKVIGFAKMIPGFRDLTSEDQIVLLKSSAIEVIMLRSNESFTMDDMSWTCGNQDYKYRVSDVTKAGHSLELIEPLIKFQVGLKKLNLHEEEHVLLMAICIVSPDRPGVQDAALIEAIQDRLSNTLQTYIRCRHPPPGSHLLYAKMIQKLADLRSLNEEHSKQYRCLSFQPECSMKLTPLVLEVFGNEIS
# Tumor necrosis factor (Homo sapiens), sequence (P01375 whole entry, looked up): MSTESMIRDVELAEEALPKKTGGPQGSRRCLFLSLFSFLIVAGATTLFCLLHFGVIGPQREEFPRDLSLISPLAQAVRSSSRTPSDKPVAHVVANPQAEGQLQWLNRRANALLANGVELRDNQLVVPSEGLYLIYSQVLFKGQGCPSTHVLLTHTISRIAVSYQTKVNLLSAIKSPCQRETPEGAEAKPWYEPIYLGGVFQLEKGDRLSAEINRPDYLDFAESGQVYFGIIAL
smiles,measurement,setting,value
CC(C)(c1ccc(OCC2CO2)cc1)c1ccc(OCC2CO2)cc1 (configuration not stated),outcome,[1],inactive
same,outcome,[2],inactive
same,outcome,[3],inactive
same,outcome,[4],inactive
same,outcome,[5],inactive
same,Potency,[6],inactive
same,outcome,[7],inactive
same,outcome,[8],inactive
same,outcome,[9],inactive
same,outcome,[10],inactive
same,outcome,[11],inactive
same,Potency,[12],inactive
same,Potency,[13],31.6 µM [inconclusive] (active)
same,Potency,[14],inactive
same,activation,[15],11.4% (inactive) and -15.4% (inactive)
same,outcome,[16],inactive
same,activation,[17],-1.68% (inactive) and 2.51% (inactive)
same,Potency,[18],inactive
same,max response,[19],35.6%
same,outcome,[20],inactive
same,outcome,[21],inactive
same,Potency,[22],inactive
same,Potency,[23],28.2 µM (active)
same,activation,[24],1.86% (inactive) and -8.3% (inactive)
same,activation,[25],-1.34% (inactive) and -1.67% (inactive)
same,outcome,[26],inactive
same,activation,[27],-0.167% (inactive) and 1.71% (inactive)
same,max response,[28],-4.29% (inactive) and -0.125% (inactive)
same,Potency,[29],66.8 µM (active)
same,outcome,[30],inactive
same,max response,[31],-3.1% (inactive)
same,Potency,[32],70.8 µM (active)
same,max response,[32],-24% (inactive)
same,outcome,[33],inactive
same,Potency,[34],inactive
same,max response,[35],-1.73% (inactive) and 0.566% (inactive)
same,outcome,[36],inactive
